Records with an inconclusive call do not appear. A call without a number means that no potency is given here. Calls of active or inactive are those of the source. Calls come from the whole dose curve; as a rule, active = well fitted cell-killing curve with a large enough effect; inconclusive = small, poorly fitted or top-dose-only effect; inactive = flat fitted curve, though single readings scatter.
Potency is the fitted concentration of half-maximal effect.

This assay in a line: Quantitative highthroughput screen to assess conditional lethalithy of NOMO1 cells grown in RPMI1640 with untreated serum (RPMI+s) (AID 1963876). Note: nearly all actives have a fitted effect of over 35% in size. The conditions noted are these: NOMO1 AML cells in RPMI+serum, CellTiter-Glo viability, 48 h; series mostly up to 45.8 µM. The text has this: Assay Provider: Jason Cantor Ph.D.
Department of Biochemistry
University of Wisconsin-Madison, Madison, WI, USA
Chemical screening studies have identified drug sensitivities across hundreds of cancer cell lines but most putative therapeutics fail to translate. Discovery and development of drug candidates in models that more accurately reflect nutrient levels in human blood is a major challenge. Here we performed high-throughput screens in conventional versus Human Plasma-Like Medium (HPLM) to identify compounds that were "missed" when screening using the artificial culture condition. Sets of conditional anticancer compounds spanned phases of clinical development and included non-oncology drugs were assessed. […] We also traced conditional phenotypes for several chemotherapeutics to availability of HPLM-specific metabolites and confirmed others for compounds whose reported targets are encoded by nonessential genes. Our findings establish generalizable strategies for exploiting conditional lethality in HPLM to reveal therapeutic candidates and mechanisms of action in cancer cells.
Described herein are the results of each viability screens against three cell lines: NOMO1 (an acute myeloid leukemia cell line); P12-Ichikawa (a T-cell acute lymphoblastic leukemia); and SEM (a B-cell ALL). Each assay was screened using 3 different cell culture media: homemade human plasma-Like medium with 10% dialyzed fetal bovine serum (HPLM+ds); RPMI1640 with 10% untreated FBS and 5mM glucose (RPMI+s); and RPMI1640 with 10% dialyzed fetal bovine serum and 5 mM glucose (RPMI+ds).
PROTOCOL TABLE (as described by Inglese J, Shamu CE and Guy RK. 2007)
SEQUENCE No. (e.g., 1, 2, 3, etc.); […] (e.g., Cells, Incubation, Reagent, etc.); VALUE and DESCRIPTION.
1; Cells; 5 uL; white, solid bottom 1536-well Greiner assay plate.
2; Compounds; 23 nL; Kalypsis pin tool (Wako USA) equipped with a 1536-well pin head to transfer to the assay plates.
3; Incubation; 48 hours; 37C incubation.
4; Reagent; 3 uL; CellTiter Glo (Promega).
5; Incubation; 5 min, room temperature
6; Detection; Luminescence, Viewlux PerkinElmer.
NOTES (numbers refer to Sequence numbers above)
1. Briefly, 5 ul of cell reagent was dispensed using a Multidrop Combi Dispenser. The NOMO1 and SEM cells were plated at 500 cells/well and the P12-Ichikawa line at 1000 cells/well.
2. After seeding the cells, 23 nL of MIPE 4.1 library compounds (in DMSO) were added to each plate using a Kalypsys 1536 Pintool dispenser. Bortezomib at final concentration of […] and DMSO were added to each plate as positive and negative controls respectively. For each screen, MIPE 4.1 compounds were added over an eleven-point concentration range […] in 3-fold dilutions.
3. Each plate was covered with a stainless steel gasketed lid to prevent evaporation and incubated for 48 hour at 37C, 95% relative humidity, and 5% CO2.
4-5. Three microliter CellTilter-GloTM luminescent substrate mix (Promega) reagent was added to the assay plate and incubated at room temperature for 5 min.
6. The luminescence signal was measured using a ViewLux (PerkinElmer) multiplate reader with a 2 second exposure time per plate. Data for each compound were normalized as percent viability such that measurements for DMSO and the empty well controls in each plate were defined as 100% and 0%, respectively.
In general terms: ATP-based viability assays read luminescence as a measure of living cells.
With `O=C1CC[C@@]2(O)[C@H]3Cc4ccc(O)c5c4[C@@]2(CCN3CC2CC2)[C@H]1O5`, the Potency is 7.43 µM (active).
The same measure for `C[C@](O)(CS(=O)(=O)c1ccc(F)cc1)C(=O)Nc1ccc(C#N)c(C(F)(F)F)c1`: “inactive”; for `CO[C@H]1CCC(O[C@H]2C[C@H]([C@]3(C)CC[C@]4(C[C@H](O)[C@@H](C)[C@@H]([C@@H](C)C=C(C)C(=O)[C@H](C)C[C@H](C)C(=O)O)O4)O3)O[C@]3(O[C@@H]([C@H]4O[C@@](O)(CO)[C@H](C)C[C@H]4C)C[C@H]3C)[C@H]2C)O[C@H]1C` (stereo not given in full): 18.7 µM (active); for `CC[C@@]1(O)C(=O)OCc2c1cc1n(c2=O)Cc2cc3ccccc3nc2-1`: 0.0743 µM (active).
In the case of `O=C(Oc1ccc([N+](=O)[O-])cc1)N1CCC(C(O)(c2ccc3c(c2)OCO3)c2ccc3c(c2)OCO3)CC1` it was “inactive”; in that of `Oc1ccc2c3c1O[C@H]1c4[nH]c5c(c4C[C@@]4(O)[C@@H](C2)N(CC2CC2)CC[C@]314)C[C@@]1(O)[C@H]2Cc3ccc(O)c4c3[C@@]1(CCN2CC1CC1)[C@H]5O4`, “inactive”.
In the case of `CN1CCN(c2ccc([N+](=O)[O-])c3no[n+]([O-])c23)CC1` it was “inactive”.
Take `CCN1C[C@]2(OC(=O)c3ccccc3NC(C)=O)CC[C@H](OC)[C@@]34[C@H]5CC6[C@@H](OC)C[C@](O)(C(C[C@@H]23)[C@@H]14)[C@@]5(O)[C@@H]6OC`: the Potency entry was “inactive”.
Take `C[C@@H]1O[C@@H](O[C@@H]2C=C3CC[C@@H]4[C@@H](CC[C@]5(C)[C@H](c6ccc(=O)oc6)CC[C@@]45O)[C@@]3(C)CC2)[C@H](O)[C@H](O)[C@H]1O`: the Potency is 0.0662 µM (active).
The same measure for `CN[C@@H]1Cc2cccc3[nH]c(=O)n(c23)C1`: “inactive”; for `COc1ccc2c(c1)CN(C)CC2c1ccc(Cl)c(Cl)c1` (stereo not given): 23.5 µM (active); for `COC(=O)[C@@H](N)CCCN=C(N)N[N+](=O)[O-]`: “inactive”.
The same measure for `CN1CCN(C(=O)O[C@H]2c3nccnc3C(=O)N2c2ccc(Cl)cn2)CC1`: “inactive”; for `CC1=C(O)C(=O)C=C2C1=CC=C1[C@@]2(C)CC[C@@]2(C)[C@@H]3C[C@](C)(C(=O)O)CC[C@]3(C)CC[C@]12C`: 3.72 µM (active); for `CCOc1ccccc1-n1c(C(C)N2CCN(C(=O)COc3ccc(Cl)cc3)CC2)nc2ccccc2c1=O` (stereo not given): 1.32 µM (active).
In the case of `CN(C)CCc1ccc(O)cc1` it was “inactive”.
Regarding `CC(=CCCC1=CCC(C2=CC(=O)OC2O)OC1O)CCC1=C(C)CCCC1(C)C` (stereo not given), the Potency entry is “inactive”.
`CN1C(=O)COc2c(C(=O)NC3CN4CCC3CC4)cc(Cl)cc21` (stereo not given): the Potency result is “inactive”.
For `C=C(C)[C@H]1Cc2c(ccc3c2O[C@@H]2COc4cc(OC)c(OC)cc4[C@@H]2C3=O)O1`, the Potency was 5.26 µM (active).
On to `CCCC(C)(COC(N)=O)COC(=O)NC(C)C` (stereo not given), for which the Potency entry was “inactive”.
The same measure for `COc1ccc(C(=O)c2c(C)n(CCN3CCOCC3)c3ccccc23)cc1`: “inactive”.
Turning to `CC(C)c1cccc(C(C)C)c1O`, the Potency result was “inactive”.
In the case of `COCC1(CO)C(=O)C2CCN1CC2` (stereo not given), the Potency was 20.9 µM (active).
The same measure for `CC(C)N(CCNC(=O)CN1CCCC1=O)C(C)C`: “inactive”.
Turning to `C=CCON=C(C[C@H]1O[C@@H]2O[C@]3(C)CC[C@@H]4[C@H](C)CC[C@@H]([C@H]1C)[C@@]24OO3)[C@H]1O[C@@H]2O[C@]3(C)CC[C@H]4[C@H](C)CC[C@@H]([C@@H]1C)[C@@]24OO3`, the Potency is 0.833 µM (active).
In the case of `CC(C)C[C@H](CN)CC(=O)O`, the Potency result was “inactive”.
Take `COC[C@H]1OC(=O)c2coc3c2[C@@]1(C)C1=C(C3=O)C2CCC(=O)[C@@]2(C)C[C@H]1OC(C)=O` (stereo not given in full): the Potency result was “inactive”.
In the case of `CC[C@@H]1[C@@H](C)O[C@@](O)([C@@H](C)[C@H](O)[C@H](C)[C@H]2OC(=O)C=CC=C[C@@H](C)[C@@H]([C@@H](C)[C@@H](O)[C@H](C)[C@@]3(O)C[C@H](O[C@H]4C[C@H](O)[C@H](O)[C@H](C)O4)[C@H](CC)[C@@H](C)O3)OC(=O)C=CC=C[C@@H]2C)C[C@H]1O[C@H]1C[C@H](O)[C@H](O)[C@H](C)O1` it was 2.96 µM (active); in that of `C[C@H]([C@H](O)CCC(C)(C)O)[C@H]1CC[C@@]2(O)C3=CC(=O)[C@@H]4C[C@@H](O)[C@@H](O)C[C@]4(C)[C@@H]3CC[C@]12C`, “inactive”.
`CN(C)CCN(C)CCc1ccc(Cl)c(Cl)c1`: the Potency entry is “inactive”.
Turning to `C[C@]12COC(=O)C[C@@H]1CC[C@@H]1[C@H]2CC[C@@]2(C)[C@H]1CC[C@]2(C)O`, the Potency entry was “inactive”.
The same measure for `Cc1cccc(C)c1NC(=O)CN1CCCC1=O`: “inactive”; for `CC1=NN=C(c2ccc(N)cc2)c2cc3c(cc2C1)OCO3`: “inactive”; for `Cc1nc(-c2ccc(-c3ccc(C(=O)N4CCc5cc6c(cc54)C4(CCN(C)CC4)CO6)cc3)c(C)c2)no1`: “inactive”.
Regarding `O=S(=O)(F)Cc1ccccc1`, the Potency result was “inactive”.
In the case of `CC1=C2C[C@@H]3[C@@H](CC=C4C[C@@H](O)CC[C@@]43C)[C@@H]2CC[C@]12O[C@H]1C[C@H](C)CN[C@H]1[C@H]2C` it was “inactive”; in that of `N[C@@H](Cc1ccc(N(CCCl)CCCl)cc1)C(=O)O`, 10.5 µM (active).
In the case of `CC(=O)Nc1ccc(OC[C@](C)(O)C(=O)Nc2ccc([N+](=O)[O-])c(C(F)(F)F)c2)cc1` it was “inactive”; in that of `COC1=CC(C)=C[C@@H](C)[C@@H](O)[C@@H](C)CC(C)=CC=C[C@H](OC)[C@H]([C@@H](C)[C@@H](O)[C@H](C)[C@@]2(O)C[C@@H](O)[C@H](C)[C@@H](C(C)C)O2)OC1=O`, 0.105 µM (active); in that of `C[C@]12CCC(=O)C(O)=C1CC[C@@H]1[C@H]3CCC(=O)[C@@]3(C)CC[C@@H]12`, “inactive”.

The values above are taken from PubChem BioAssay (NCATS).
